± gives the standard deviation of the averaged measurements. In all, about 1,700 compounds were measured (“fraction of GFP-LC3-positive cells (≥5 vesicles/cell)”: median about 0.43, highest 2% from about 0.81 on). The full list was thinned out, with the highest values kept by preference.
Test system: CbCln3 Δex7/8/Δex7/8 GFP-LC3 cerebellar neuronal cells
Experiment: fraction of GFP-LC3-positive cells (≥5 vesicles/cell); higher = more autophagosome accumulation
Outline: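 Compound (~50 nL in DMSO) was pin-transferred in duplicate onto wild-type or mutant CbCln3 cerebellar cells stably expressing GFP-LC3, seeded at 2 × 10^3/well in 384-well plates, for 24 h at 33 °C. After fixation in 3.2% PFA, three fields per well were imaged at 10×. The value reported is the duplicate average of the fraction of cells meeting a vesicle-count threshold, with CellProfiler counting GFP-LC3 vesicles per cell and out-of-focus images excluded. Cells met the threshold at 5 or more vesicles.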

SMILES | fraction of GFP-LC3-positive cells
CCCCCCCCCCCCCCC[C@@H](O)[C@H](CO)NC(=O)CCCCCCC [C8 Dihydroceramide] | 0.428
CCCCCCCCCCCCCCC[C@@H](O)[C@H](CO)NC(=O)CCCCCCC | 0.494
CN(CCc1ccc(Cl)c(Cl)c1)CC(O)COc1ccc(NS(C)(=O)=O)cc1 (stereo unspecified) | 0.503
CC(=N)NCc1cccc(CN)c1 | 0.371
Cc1c(N(C)CS(=O)(=O)[O-])c(=O)n(-c2ccccc2)n1C.[Na+] [Dipyrone] | 0.447
O=c1c(O)c(-c2ccc(O)cc2)oc2cc(O)cc(O)c12 [Kaempferol] | 0.294
O=C1C=CC(=O)c2c1ccc1c2ccc2ccccc21 [Chrysene-1,4-quinone] | 0.883
O=C1CCc2c(ccc3ccccc23)O1 [Splitomycin] | 0.354
N=C(N)NS(=O)(=O)c1ccc(N)cc1 [Sulfaguanidine] | 0.43
CN(C)CC/C=C1\c2ccccc2COc2ccccc21.Cl [Doxepin hydrochloride] | 0.567
CCCc1c(OCCCCc2nnn[nH]2)ccc(C(C)=O)c1O | 0.398 ± 0.011
Cc1c(N)c(=O)n(-c2ccccc2)n1C [Ampyrone] | 0.49
CO[C@@H]1[C@H](N(C)C(=O)c2ccccc2)C[C@H]2O[C@]1(C)n1c3ccccc3c3c4c(c5c6ccccc6n2c5c31)C(=O)NC4 | 0.636
O=P(O)(O)C(O)c1ccc2ccccc2c1 (stereo unspecified) | 0.425
CN(C)CC/C=C1\c2ccccc2CSc2ccccc21.Cl [Dosulepin hydrochloride] | 0.637
CN(C)CCn1nnnc1SCC1=C(C(=O)O)N2C(=O)[C@@H](NC(=O)Cc3csc(N)n3)[C@H]2SC1.Cl [Cefotiam hydrochloride] | 0.488
CCCCC/C=C\C[C@@H](O)/C=C/C=C/C=C/[C@@H](O)CCCC(=O)O [5(S),12(R)-DiHETE all trans] | 0.354
Nc1cc(N2CCCCC2)nc(N)[n+]1OS(=O)(=O)[O-] | 0.38
CCCC(=O)Nc1ccc(OCC(O)CNC(C)C)c(C(C)=O)c1.Cl (stereo unspecified) [Acebutolol hydrochloride] | 0.518
CN(C(=O)CN(CCO)CC(=O)N(C)C(C)(C)Cc1ccccc1)C(C)(C)Cc1ccccc1 [Oxethazaine] | 0.384
CCCCC[C@H](O)/C=C/[C@H]1[C@H](O)CC(=O)[C@@H]1CCCCCCC(=O)O [Prostaglandin E1] | 0.349
CCCCC[C@H](O)/C=C/[C@H]1[C@H](O)CC(=O)[C@@H]1CCCCCCC(=O)O | 0.346
O=c1[nH]c2cc(C(F)(F)F)ccc2n1-c1cc(C(F)(F)F)ccc1O | 0.292
C[n+]1ccccc1/C=N/O.[Cl-] [Pralidoxime chloride] | 0.428
Clc1ccc(COC(Cn2ccnc2)c2ccc(Cl)cc2Cl)c(Cl)c1 (stereo unspecified) [Miconazole] | 0.337
CC1(C)S[C@@H]2[C@H](NC(=O)[C@H](N)c3ccccc3)C(=O)N2[C@H]1C(=O)OC1OC(=O)c2ccccc21.Cl (stereo partly specified) [Talampicillin hydrochloride] | 0.422

SMILES | fraction of GFP-LC3-positive cells
CN/C(=N/CCSCc1nc[nH]c1C)NC#N [Cimetidine] | 0.473
Cn1cnc([N+](=O)[O-])c1Sc1ncnc2[nH]cnc12 [Azathioprine] | 0.388
CCCCC/C=C\C/C=C\C/C=C\C/C=C\CCCC(=O)O[C@@H](CO)COCCCCCCCCCCCCCCCC [1-Hexadecyl-2-arachidonoyl-glycerol] | 0.517
CCCCC/C=C\C/C=C\C/C=C\C/C=C\CCCC(=O)O[C@@H](CO)COCCCCCCCCCCCCCCCC | 0.311
CC(C)n1c(/C=C/[C@H](O)C[C@H](O)CC(=O)[O-])c(-c2ccc(F)cc2)c2ccccc21.[Na+] [Fluvastatin sodium salt] | 0.123
CC(CNC1CCCCC1)OC(=O)c1ccccc1.Cl (stereo unspecified) [Hexylcaine hydrochloride] | 0.411
O=C1NC(=O)C(c2ccccc2[N+](=O)[O-])=C1Nc1ccc(O)c(Cl)c1 | 0.364
CN[C@@H]1C(O[C@H]2O[C@H](CO)[C@@H](N)[C@H](O)[C@H]2O)O[C@H]2C[C@@H](N)[C@@H](O[C@H]3[C@H](O)[C@@H](O)[C@H](N)C[C@@H]3N)OC2[C@@H]1O (stereo partly specified) [Apramycin] | 0.274
CCCCCCCCCC(=O)N[C@@H](CCCN=C(N)N)C(=O)N[C@H](C(=O)N[C@@H](CCCCN)C(=O)N[C@@H](CCCN=C(N)N)C(=O)CCl)C(C)C | 0.536
CCCCC/C=C\C/C=C\CC1OC1C/C=C\CCCC(=O)O (stereo unspecified) | 0.392
CCCCC/C=C\C/C=C\CC1OC1C/C=C\CCCC(=O)O (stereo unspecified) [8,9-Epoxyeicosatrienoic acid] | 0.41
CCCCCC/C=C/CCCCCCCCC(=O)O [10(Z)-Heptadecenoic acid] | 0.419
CCCC[C@@H](C=O)NC(=O)OC(C)(C)C | 0.447
COc1c2occc2c(OC)c2c(=O)cc(C)oc12 [Khellin] | 0.508
Cl.c1cnc(N2CCN(Cc3ccc4c(c3)OCO4)CC2)nc1 [Piribedil hydrochloride] | 0.496
Clc1ccc(COC(Cn2ccnc2)c2ccc(Cl)cc2Cl)cc1.O=[N+]([O-])O (stereo unspecified) [Econazole nitrate] | 0.353
COC(=O)C1=C(C)NC(C)=C([N+](=O)[O-])C1c1ccccc1C(F)(F)F (stereo unspecified) | 0.449
CC(=O)N(CC(C)C(=O)O)c1c(I)cc(I)c(N)c1I (stereo unspecified) [Iocetamic acid] | 0.312
COc1cc(S(C)=O)ccc1-c1nc2ncccc2[nH]1 (stereo unspecified) [Sulmazole] | 0.364
CN(C)CCCN1c2ccccc2Sc2ccccc21.Cl [Promazine hydrochloride] | 0.434
C#C[C@]1(O)CC[C@H]2[C@@H]3CCC4=C(CCC(=O)C4)[C@H]3CC[C@@]21C [Norethynodrel] | 0.389
COc1ccc2cc([C@@H](C)C(=O)[O-])ccc2c1.[Na+] [(R) -Naproxen sodium salt] | 0.478
Cl.NC(CO)C(=O)NNCc1ccc(O)c(O)c1O (stereo unspecified) [Benserazide hydrochloride] | 0.411
CC(C)(C)c1cc(O)c(C(C)(C)C)cc1O [2,5-ditertbutylhydroquinone] | 0.696
COc1cc2nc(N(C)CCCNC(=O)C3CCCO3)nc(N)c2cc1OC.Cl (stereo unspecified) [Alfuzosin hydrochloride] | 0.474
